CHX counter: affects cycloheximide protein synthesis inhibition readout, counter-screen; cell reporter, cycloheximide protein synthesis inhibition counterscreen; max response, %; 300,000 tested, 12% active; AID 2314; in the data active = max response mostly above about 13%, no sharp cut-off; inactive = mostly below about 14%; note: read at 38.3 µM for the half of the compounds with a filed dose; 0% is about no effect
Lassa entry inh: Lassa virus entry inhibition; Lassa virus pseudotype entry inhibition, cell reporter; Potency, µM (titrated, usually from 37.9 µM), inactives show at the highest dose activity change, negative = inhibition, usual class: inhibitors; 300,000 tested, 1.2% active; AID 540256; calls by dose curve; tested in HEK293 cells; note: potency is the fitted concentration of half-maximal effect; % is set by controls: 0 for no effect and ±100 for the full control effect; nearly all actives have a fitted effect of over 50% in size
Shiga inhibitor: inhibitors of Shiga toxin in Vero cells; Vero cells, Shiga toxin protein synthesis inhibition reporter; 290,000 tested, 9.2% active; inhibition, % at 38.7 µM; in the data active = inhibition mostly above about 28%, no sharp cut-off; inactive = mostly below about 43%; note: 0% is about no effect
MARV entry inh: inhibitors of Marburg virus binding or cell entry; Marburg virus pseudotyped entry inhibition, cell reporter; Potency, µM (titrated, usually from 37.8 µM), inactives show top-dose activity change, negative = inhibition, actives largely listed as inhibitors; 300,000 tested, 1.8% active; calls by dose curve; tested in HEK293 cells; note: potency is the fitted concentration of half-maximal effect; % is set by controls: 0 for no effect and ±100 for the full control effect
Numbers without * were called inactive; [ ] = another dose, or the depositor's remark. Most compounds without a hit are left out; they make up all but 12% or so of the library.

For O=C(c1cc(-c2cccs2)nc2ccccc12)N1CCN(S(=O)(=O)c2cccc(F)c2)CC1 the results were CHX counter 32*, Lassa entry inh -12%, Shiga inhibitor 30* and MARV entry inh inconclusive.
`CCCn1nnc(NC(=O)c2ccc(Br)o2)n1` gave CHX counter 18, Lassa entry inh 4%, Shiga inhibitor 18 and MARV entry inh 30%.
Screening N#Cc1ccc(CSc2nnc(-c3ccc(Br)cc3)o2)cc1 returned Lassa entry inh 20%[46.1 µM] and MARV entry inh -2%[46.1 µM].
Screening c1coc(Cn2c(-c3ccco3)nc3ccccc32)c1 returned CHX counter 17*, Lassa entry inh -1%, Shiga inhibitor 45* and MARV entry inh -9%.
`COc1ccc(NC(=O)Nc2ccccc2C(N)=O)cc1` gave CHX counter 26* and Shiga inhibitor 72.
For CC(C)=C1C2CCC1C1C(=O)N(c3ccc4c(c3)OCO4)C(=O)C21 (stereo unspecified) the results were CHX counter -5, Lassa entry inh 1%, Shiga inhibitor -4 and MARV entry inh -4%.
For CC1CCCCN1S(=O)(=O)c1ccc(C(=O)Nc2sc3c(c2C(N)=O)CC(C)(C)NC3(C)C)cc1 (stereo unspecified) the results were Lassa entry inh 2%[46.1 µM].
For CCOC(=O)c1c(-c2ccc(F)cc2)csc1NC(=O)c1c(-c2ccccc2)noc1C the results were CHX counter 2, Lassa entry inh 8.9µM*, Shiga inhibitor -2 and MARV entry inh 3.5µM*.
Screening CC1C/C(=C/c2cccs2)C(=O)/C(=C/c2cccs2)C1 (stereo unspecified) returned CHX counter 3, Lassa entry inh -1%, Shiga inhibitor 9 and MARV entry inh 1%.
`CCOc1ccc(-c2cn(CCC#N)cn2)cc1` gave CHX counter 15*, Lassa entry inh 4%, Shiga inhibitor 18 and MARV entry inh inconclusive.
`CC(C)NC(=O)c1cc2ccccc2o1` gave CHX counter 5, Lassa entry inh 16%, Shiga inhibitor 2 and MARV entry inh inconclusive.
O=C(NCc1ccco1)C1CC(c2ccc(F)cc2)=NO1 (stereo unspecified) was read as CHX counter 17*, Lassa entry inh 10%, Shiga inhibitor 36 and MARV entry inh 23%[46.1 µM].
Screening Cn1c(C(=O)c2ccccc2)nc2ccccc21 returned CHX counter 26* and Shiga inhibitor 58*.
For COc1ccccc1NS(=O)(=O)c1cc(NC(=O)c2cccs2)ccc1N1CCCC1 the results were CHX counter -3, Lassa entry inh 12µM*, Shiga inhibitor 1 and MARV entry inh inconclusive.
For Brc1ccc(/C=N/Nc2ccccc2)cc1 the results were CHX counter 43*, Lassa entry inh -8%, Shiga inhibitor 60* and MARV entry inh inconclusive.
N=c1c2c(ncn1Cc1ccco1)Oc1ccc3ccccc3c1C2c1ccccc1 (stereo unspecified) was read as CHX counter 20*, Lassa entry inh inconclusive, Shiga inhibitor active and MARV entry inh 9.2µM*.
CC1CCCN(C(=O)NC(=O)c2ccc(Cl)cc2)C1 (stereo unspecified) was read as CHX counter 2, Lassa entry inh 20%[46.1 µM], Shiga inhibitor 29 and MARV entry inh 3%[46.1 µM].
Screening COc1cc(C(=O)NC(=S)N(CCc2ccccc2)CCc2ccccc2)cc(OC)c1OC returned CHX counter 1, Lassa entry inh inconclusive, Shiga inhibitor -7 and MARV entry inh 3.2µM*.
CCN1C(=O)[C@H]2[C@H]3[C@H](O)[C@H](O)C/C(=N\OC[C@H]4O[C@H](c5ccccc5)C=C[C@@H]4Oc4ccc(OC)cc4)[C@@H]3CC[C@H]2C1=O was read as MARV entry inh -28%[14.2 µM].
Cn1c(=O)[nH]c(=O)c2c1nc(CN1CCN(c3ccccc3)CC1)n2Cc1c(F)cccc1Cl was read as Lassa entry inh -8%[46.1 µM] and MARV entry inh -1%[46.1 µM].
`Cc1ccc(S(=O)(=O)N2C(=O)CCC2C(=O)O/N=C(\N)c2ccccc2)cc1` (stereo unspecified) gave CHX counter 7, Lassa entry inh 11%, Shiga inhibitor -13 and MARV entry inh inconclusive.
For CCn1c(SCC(=O)NCc2ccco2)nnc1C1CCCC1 the results were CHX counter -1 and Shiga inhibitor 7.
For CC1CN(C(=O)c2ccc(NS(=O)(=O)c3ccc(F)c(F)c3)cc2)CC(C)O1 (stereo unspecified) the results were Lassa entry inh inconclusive and MARV entry inh 27%.
O=C(NCCc1c[nH]c2ccccc12)c1ccc(S(=O)(=O)NCc2ccco2)cc1 was read as CHX counter 16*, Lassa entry inh -10%, Shiga inhibitor -3 and MARV entry inh -13%.
COCCOC(=O)c1c(-c2ccccc2)c(-c2ccccc2)nn(C)c1=O was read as Lassa entry inh -15%[46.1 µM] and MARV entry inh -1%[46.1 µM].
Screening Cc1cc(Cl)ccc1Nc1ncccc1C(N)=O returned CHX counter 69*, Lassa entry inh inconclusive, Shiga inhibitor 69* and MARV entry inh inconclusive.
For COC(=O)c1cnn(-c2ccc(Cl)cc2)c1/C=N/NC(N)=S the results were CHX counter -4, Lassa entry inh inconclusive, Shiga inhibitor -21 and MARV entry inh inconclusive.
`CCCCn1c(N)c(N(CC(C)C)C(=O)Cc2ccc(S(=O)(=O)N3CCOCC3)s2)c(=O)[nH]c1=O` gave Lassa entry inh -3% and MARV entry inh 12%.
For NC(=O)c1cccnc1Nc1ccccc1F the results were CHX counter 29*, Lassa entry inh 21%, Shiga inhibitor 28* and MARV entry inh 16%[46.1 µM].
COC(=O)c1ccccc1NC(=O)Cn1c(=O)n(CCCCC(=O)NCc2ccc3c(c2)OCO3)c(=O)c2ccccc21 was read as Lassa entry inh -10%[46.1 µM] and MARV entry inh -1%[46.1 µM].
Screening CC1CCCN(S(=O)(=O)CCNC(=O)c2ccccc2)C1 (stereo unspecified) returned Lassa entry inh -2% and MARV entry inh 1%.
COC(=O)c1sccc1NC(=O)Nc1ccc(OC)cc1 was read as CHX counter 35*, Lassa entry inh 12%[46.1 µM], Shiga inhibitor 108* and MARV entry inh 16%[46.1 µM].
Cc1ccc(NCc2nc3ccccc3n2CCOc2ccccc2)cc1 was read as CHX counter 76*, Lassa entry inh inconclusive, Shiga inhibitor 121* and MARV entry inh inconclusive.
For Cc1cc2cc3c(=O)[nH]c(=O)[nH]c3nc2cc1C the results were CHX counter 1 and Shiga inhibitor -7.
`COC(CNC(=O)c1coc2nc3ccccc3nc12)OC` gave CHX counter 14 and Shiga inhibitor 3.
CCOC(=O)c1cc(NC(=O)C2CCCO2)cc(C(=O)OCC)c1 (stereo unspecified) was read as CHX counter 1, Lassa entry inh -25%[14.3 µM], Shiga inhibitor -7 and MARV entry inh 14%.
Screening Cc1cc(C(=O)NCc2ccc3c(c2)OCO3)ccc1[N+](=O)[O-] returned CHX counter 25* and Shiga inhibitor 23.
`CCOc1ccc(/C=C2\SC(=S)N(CC(=O)NCCCN3CCOCC3)C2=O)cc1` gave CHX counter 22*, Lassa entry inh 15%, Shiga inhibitor 47* and MARV entry inh 5%[46.1 µM].
`COc1ccc(C(=O)Nc2cccnc2)cc1` gave CHX counter 26, Lassa entry inh 14%, Shiga inhibitor 64 and MARV entry inh 16%.
`COc1ccc(Nc2ncnc3c2cnn3C)c(OC)c1` gave Lassa entry inh 29%[46.1 µM].

Assay outcomes (PubChem BioAssay)
